This passage reports Potency results from PubChem BioAssay (NCATS).

Results filed as inconclusive are left out. A call without a number means that no potency is given here. The source made the active and inactive calls. The call rests on the fitted dose curve; in most records, active means well fitted inhibition curve with a large enough effect; inconclusive means small, poorly fitted or top-dose-only effect; inactive means flat fitted curve, though single readings scatter.

In the assay the target is Aldehyde dehydrogenase, mitochondrial (Homo sapiens) (UniProt P05091). The experiment in a line: qHTS for Inhibitors of the Aldehyde Dehydrogenase Family (ALDH2) Primary screen (AID 2061308). Further: nearly all actives have a fitted effect of over 55% in size. Particulars: ALDH2 enzyme inhibition qHTS, 1536-well; series mostly up to 56 µM. A general note: qHTS replaces the single test concentration by a dilution series.
With `CC12CCC3C1C(c1c(cc(O)c(C(=O)c4ccccc4)c1O)O2)C3(C)C` (stereo not given), the Potency result was “inactive”.

Turning to `O=C(NC1CCCc2c1cnn2-c1ccc(F)cc1F)c1cnon1` (stereo not given), the Potency result is “inactive”.

As to `Cc1c(C(=O)O)[nH]c2c1C(=O)CCC2`, the Potency result is “inactive”.

In the case of `O=S1(=O)N=C(Oc2ccc(-c3ccccc3)cc2)c2ccccc21`, the Potency result is “inactive”.

As to `CC(=O)Nn1c(C)nc2sc3c(c2c1=O)CCNC3`, the Potency result was “inactive”.

With `CCC1(CC)CCN(C(=O)CC(c2ccc3c(c2)OCO3)c2c(O)cc(OC)cc2OC)C1` (stereo not given), the Potency entry was “inactive”.

In the case of `CC(C)(C)c1ccc(-c2nc(SCCCOc3ccccc3)n3[nH]c(=O)cc3n2)cc1`, the Potency entry was “inactive”.

On to `CC(=O)c1ccc(N2CCN(S(=O)(=O)c3ccc4c(c3)OCC(=O)N4)CC2)cc1`, for which the Potency result was “inactive”.

Take `CC(C)(C)NS(=O)(=O)c1cccc(-c2nnc(SCc3ccc(C(=O)O)cc3)n2-c2ccccc2)c1`: the Potency entry was “inactive”.

Take `Cc1ccccc1C(=O)N1CCc2cc(-c3nc(NC(=O)c4ccc5c(c4)OCO5)sc3C)ccc21`: the Potency entry was “inactive”.

As to `O=S(=O)(NCC1CN(S(=O)(=O)c2c(F)cccc2F)C1)c1ccc2c(c1)OCCO2`, the Potency entry is “inactive”.

Take `CC1=C[C@@H]2[C@H]3[C@@H]4O[C@@](C)(CC[C@H]4O)[C@H]3CC(=O)[C@]23C(=O)N[C@@H](CC(C)C)[C@@H]3[C@@H]1C`: the Potency entry was “inactive”.

As to `Cc1ccc(NC(=O)CSc2nnc(-c3cccc([S+](=O)([O-])N4CCCC4)c3)n2-c2ccccc2)cc1`, the Potency result was “inactive”.

As to `CC(=O)Nc1sc2c(c1-c1cccc3c1sc1ccccc13)CCNC2`, the Potency entry is “inactive”.

With `CN(CCC1CCCO1)c1ncnc2ccc(-c3ccc4c(c3)OCO4)cc12` (stereo not given), the Potency entry was “inactive”.

Turning to `CC1=C(C(=O)Nc2ccccc2)C(c2ccccc2Cl)N=C(Nc2nc3ccccc3o2)N1` (stereo not given), the Potency result is “inactive”.

As to `Cc1cnc(-c2ccccc2C(C)C)nc1NCc1ccc(-c2cccc(S(N)(=O)=O)c2)cc1`, the Potency result is “inactive”.

As for `O=C(Nc1nnc(COc2ccc(Cl)cc2)s1)c1cccs1`, the Potency result was “inactive”.

For `CN(CCc1cccs1)c1ncnc2ccc(-c3ccc4c(c3)OCO4)cc12`, the Potency result is “inactive”.

Take `O=C(/C=C/n1cnc(-c2cc(C(F)(F)F)cc(C(F)(F)F)c2)n1)NNc1cnccn1`: the Potency entry was “inactive”.

With `Cc1cc(C)n2ncc(C(=O)Nc3ccc(C(C)(C)C)cc3)c2n1`, the Potency result was “inactive”.

Consider `O=S(=O)(NCC1CC1)c1ccc(Nc2nccc(N3CCCc4cc(O)ccc43)n2)cc1`, for which the Potency result is “inactive”.

`CS(=O)(=O)c1ccc(C(=O)OCC(=O)N2CCOCC2)cc1[N+](=O)[O-]`: the Potency result was “inactive”.

On to `Cc1noc(C)c1-c1ccc2ncnc(NCc3ccc(-c4ccccc4)cc3)c2c1`, for which the Potency entry was “inactive”.

For `Nc1ccc(S(=O)(=O)N2CCN(S(=O)(=O)c3ccc4c(c3)OCCO4)CC2)cc1`, the Potency result is “inactive”.

As for `Cc1ccc(NS(=O)(=O)c2ccc3ccccc3c2)cc1C`, the Potency result is “inactive”.

For `CC(=O)Nc1sc2c(c1C(O)c1nc3ccccc3s1)CCN(C(C)C)C2` (stereo not given), the Potency result was “inactive”.

For `COc1cc(-c2nc(Nc3ccc(F)c(F)c3)c3ccccc3n2)ccn1`, the Potency entry was “inactive”.

As to `C=C1C(=O)O[C@H]2/C=C(/C)[C@@H](OC(C)=O)C/C=C(\C)C[C@@H](OC(=O)/C(=C/C)COC(=O)/C(=C/C)CO)[C@@H]12`, the Potency result is “inactive”.

In the case of `Cc1ccc(CNc2nc(-c3ccccc3C(F)(F)F)nc3ccccc23)s1`, the Potency entry is “inactive”.

On to `CCCn1ncc(CN2CCCC(C(=O)c3cccc(OC(C)C)c3)C2)c1C` (stereo not given), for which the Potency entry is “inactive”.

Take `CC(Cc1cnccn1)Nc1cnc2c(O)ccc(C(=O)O)c2c1` (stereo not given): the Potency entry was “inactive”.

Regarding `CCOC(=O)c1c(-c2ccc(OC)cc2)csc1NC(=O)C1CCCO1` (stereo not given), the Potency entry was “inactive”.

For `Cc1ccnc(NC(=S)N2CC3CN(c4ncc(C(F)(F)F)cc4Cl)CC3C2)c1` (stereo not given), the Potency result is “inactive”.

Turning to `O=C(Cn1nc(-c2ccc(C(F)(F)F)cc2)ccc1=O)NCCc1ccccc1`, the Potency result is “inactive”.

For the compound `O=C1CCc2cc(S(=O)(=O)Nc3cccc(-c4ccccc4)c3)ccc2N1`, the Potency result was “inactive”.

As for `COc1cccc(CNc2ccc(S(=O)(=O)Nc3cccnc3)cc2)c1O`, the Potency result was “inactive”.

In the case of `O=C1CCc2cc(S(=O)(=O)Nc3ccc(F)c(Cl)c3)ccc2N1`, the Potency entry was “inactive”.

Consider `CC1(C)CC[C@]23CO[C@@]4(CCC5[C@@]6(C)CC[C@H](O[C@@H]7OC[C@H](O[C@@H]8O[C@H](CO)[C@@H](O)[C@H](O)[C@H]8O[C@@H]8OC[C@@H](O)[C@H](O)[C@H]8O)[C@H](O)[C@H]7O[C@@H]7O[C@H](CO)[C@@H](O)[C@H](O)[C@H]7O)[C@@](C)(CO)C6CC[C@@]5(C)[C@]4(C)C[C@H]2O)[C@@H]3C1` (stereo not given in full), for which the Potency result is “inactive”.

`CCOc1ccc(CCNC(=O)C2CCCCC2)cc1OCC`: the Potency entry was “inactive”.
